According to PubChem BioAssay (Tox21):
Records with an inconclusive call do not appear. Activity calls are given as the source filed them. Unless noted, the call rests on the fitted dose curve; in most records, active means well fitted curve in the direction sought with a large enough effect in the repeat runs; inconclusive means weak or mixed curves; inactive means no such curve, though single readings can be large; an effect the other way counts as inactive or inconclusive.

Tests used:
[1] = qHTS assay for small molecule agonists of the p53 signaling pathway (AID 651631; calls by dose curve; further: nearly all actives have a fitted effect of over 15% in size)
Method in brief: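 Stably transfected HCT-116 cells (beta-lactamase behind p53 response elements) get compounds after a 5 h settling period; 16 h later at 37 °C, FRET substrate is loaded and fluorescence read after 2 h.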

[2] = qHTS assay for small molecules that induce genotoxicity in human embryonic kidney cells expressing luciferase-tagged ATAD5 (AID 651632); further: nearly all actives have a fitted effect of over 15% in size
Method in brief: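 HEK293T cells carrying luciferase-tagged ATAD5 were given compound or DMSO vehicle and incubated 16 hr at 37C, 5% CO2. Luciferase activity was read after 30 min at room temperature with Amplite; a rise signals genotoxic stress.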

[3] = qHTS assay for small molecule agonists of the p53 signaling pathway - cell viability (AID 651633; calls by dose curve;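 further: p53RE-bla HCT reporter cells with a stable beta-lactamase p53 reporter; series mostly up to about 83 µM; nearly all actives have a fitted effect of over 30% in size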)
Method in brief: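 Viability counter-read: CellTiter-Glo luminescence (30 min, room temperature) in the same p53RE-bla plates. These plates had been exposed to compounds for 16 h at 37 C.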

[4] = qHTS assay for small molecules that induce genotoxicity in human embryonic kidney cells expressing luciferase-tagged ATAD5 - cell viability (AID 651634; calls by dose curve; further: nearly all actives have a fitted effect of over 25% in size)
Method in brief: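 HEK293T cells carrying luciferase-tagged ATAD5, 2,000 cells/well, exposed to compound for 15.5 hr at 37C. Viability read as live-cell protease activity by CellTiter-Fluor fluorescence after 30 min at 37C.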

[5] = qHTS assay for small molecule disruptors of the mitochondrial membrane potential - cell viability (AID 720634; calls by dose curve;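 further: human HepG2 liver cancer cells; series mostly up to about 83 µM; nearly all actives have a fitted effect of over 20% in size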)
Method in brief: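 HepG2 cells, 2,000 per well, attached overnight, then treated 1 hr at 37 C, 5% CO2. Viability read as ATP by CellTiter-Glo luminescence after 30 min at room temperature. Read in the same wells as the m-MPI membrane-potential dye assay.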

[6] = qHTS assay to test for compound auto fluorescence at 590 nm (red) in HepG2 cells (AID 720674)
Method in brief: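 We screened compounds on adherent HepG2 cells, incubating them for an hour at 37 C in 5% CO2 before reading emission at 590 nm under 540 nm excitation; values reflect equivalence to Rose Bengal sodium fluorescence.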

[7] = qHTS assay to test for compound auto fluorescence at 535 nm (green) in HepG2 cells (AID 720675)
[8] = qHTS assay to test for compound auto fluorescence at 460 nm (blue) in HEK293 cells (AID 720678)
Method in brief: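 Cells were seeded and left to adhere for 4-5 hr at 37C. Compounds were then pin-transferred. After an overnight incubation at 37C under 5% CO2, intrinsic fluorescence at 405/460 nm was measured and referenced to triamterene.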

[9] = qHTS assay to test for compound auto fluorescence at 590 nm (red) in HEK293 cells (AID 720679)
Method in brief: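 Each well held 2,000 HEK293 cells in medium containing 10% dialyzed FBS. Following 4-5 hr attachment at 37C, 23 nL test compound or DMSO was added; plates sat overnight, and red fluorescence (540/590nm) was recorded.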

[10] = qHTS assay to test for compound auto fluorescence at 535 nm (green) in HEK293 cells (AID 720680)
[11] = qHTS assay to test for compound auto fluorescence at 460 nm (blue) in HEK293 cell free culture (AID 720681)
Method in brief: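 Blue fluorescence (Ex 405/Em 460 nm, triamterene-equivalent) was read immediately after pin transfer of compound or DMSO into medium (DMEM, 10% FBS) without cells.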

[12] = qHTS assay to test for compound auto fluorescence at 535 nm (green) in HEK293 cell free culture (AID 720682)
Method in brief: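 Using fluorescein as calibrant, autofluorescence was quantified at 485/535 nm in cell-free DMEM containing 10% FBS after pintool addition of compound or vehicle.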

[13] = qHTS assay to test for compound auto fluorescence at 590 nm (red) in HEK293 cell free culture (AID 720683)
Method in brief: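 Red-channel autofluorescence of compounds in culture medium (DMEM, 10% FBS), no cells, measured at 540/590 nm. Rose Bengal sodium is the reference fluorophore for equivalence.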

[14] = qHTS assay to test for compound auto fluorescence at 590 nm (red) in HepG2 cell free culture (AID 720684)
Method in brief: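 Steps: dispense MEM/10% FBS medium, no cells; pin compound or DMSO vehicle; read red channel, Ex/Em 540/590 nm. Output given as Rose Bengal sodium equivalents.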

[15] = qHTS assay to test for compound auto fluorescence at 460 nm (blue) in HepG2 cell free culture (AID 720685)
Method in brief: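 Compound (23 nL) or DMSO pinned into cell-free MEM with 10% FBS; blue fluorescence read at 405/460 nm excitation/emission, expressed as auto-fluorescence equivalency to triamterene.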

[16] = qHTS assay to test for compound auto fluorescence at 460 nm (blue) in HepG2 cells (AID 720687)
Method in brief: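 Blue-channel autofluorescence (Ex/Em 405/460 nm, triamterene-equivalent) was measured after 1 hr compound exposure at 37 C, 5% CO2. Cells were HepG2, plated overnight at 37 C in MEM plus 10% FBS.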

[17] = target: Glucocorticoid receptor (Homo sapiens) (UniProt P04150); experiment: qHTS assay to identify small molecule agonists of the glucocorticoid receptor (GR) signaling pathway (AID 720691; active means well fitted activation curve with a large enough effect in the signal ratio in the repeat runs, not every such curve was filed as active; the % refers to the signal ratio)
Glucocorticoid receptor (Homo sapiens), sequence (P04150 whole entry, looked up): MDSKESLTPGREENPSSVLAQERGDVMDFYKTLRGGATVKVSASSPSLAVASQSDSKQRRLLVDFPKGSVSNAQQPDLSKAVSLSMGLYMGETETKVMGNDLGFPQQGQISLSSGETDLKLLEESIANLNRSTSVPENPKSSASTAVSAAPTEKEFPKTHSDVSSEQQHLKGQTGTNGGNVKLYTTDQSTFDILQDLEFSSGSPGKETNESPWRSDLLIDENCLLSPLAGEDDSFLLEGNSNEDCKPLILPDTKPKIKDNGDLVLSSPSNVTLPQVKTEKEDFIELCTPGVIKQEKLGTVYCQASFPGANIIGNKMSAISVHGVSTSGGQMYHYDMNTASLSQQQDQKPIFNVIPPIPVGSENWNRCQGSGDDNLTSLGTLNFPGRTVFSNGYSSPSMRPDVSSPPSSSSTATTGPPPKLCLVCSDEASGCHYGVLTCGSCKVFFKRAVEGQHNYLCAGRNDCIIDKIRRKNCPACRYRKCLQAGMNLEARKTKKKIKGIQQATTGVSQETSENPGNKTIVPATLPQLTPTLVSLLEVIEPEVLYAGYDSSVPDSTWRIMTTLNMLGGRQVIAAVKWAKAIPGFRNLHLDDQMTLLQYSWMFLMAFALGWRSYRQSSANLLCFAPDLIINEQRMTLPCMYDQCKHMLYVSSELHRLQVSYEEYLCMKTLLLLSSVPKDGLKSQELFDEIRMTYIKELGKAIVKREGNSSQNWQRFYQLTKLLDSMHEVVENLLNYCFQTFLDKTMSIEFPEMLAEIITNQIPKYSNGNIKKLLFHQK
Method in brief: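 GR-bla HeLa cells carrying a GRE-driven beta-lactamase reporter, exposed to compounds for 18 h at 37 C. Reporter activation read as fluorescence after 2 h with LiveBLAzer B/G FRET substrate at room temperature.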

[18] = target: Glucocorticoid receptor (Homo sapiens) (UniProt P04150); experiment: qHTS assay to identify small molecule antagonists of the glucocorticoid receptor (GR) signaling pathway (AID 720692; active means well fitted inhibition curve with a large enough effect in the signal ratio in the repeat runs, not every such curve was filed as active; the % refers to the signal ratio)
Method in brief: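 GR-bla HeLa cells carrying a GRE-driven beta-lactamase reporter received compound after 4 h plating, then dexamethasone (5 nM final). After 18 h at 37C, the FRET substrate was loaded for 2 h at room temperature and fluorescence read.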

[19] = qHTS assay to test for compound auto fluorescence at 535 nm (green) in HepG2 cell free culture (AID 720686)
On the % scale 0 is the no-effect control and ±100 the full control effect.

CCCc1ncc(C[n+]2ccccc2C)c(N)n1
inactive: Potency [1] | Potency [2] | Potency [3] | Potency [4] | outcome [5] | fluorescence, relative to Rose Bengal [6] -0.079% [at 18.6 µM] | fluorescence, % of fluorescein control [7] 0.0061% [at 18.6 µM] | fluorescence, % of triamterene [8] -0.0062% [at 18.6 µM] | fluorescence, % of fluorescent control [9] 0.0217% [at 18.6 µM] | fluorescence, % of fluorescein [10] -0.083% [at 18.6 µM] | fluorescence, % of fluorescent control [11] -0.136% [at 18.6 µM] | activity change [12] -0.0094% [at 18.6 µM] | fluorescence, % of fluorescent control [13] 0.0061% [at 18.6 µM] | fluorescence, % of Rose Bengal [14] -0.0113% [at 18.6 µM] | fluorescence, % of fluorescent control [15] 0.0057% [at 18.6 µM] | fluorescence, % of fluorescent control [16] -0.0148% [at 18.6 µM] | Potency [17] | Potency [18]

CCCCCC(=O)OCCc1ccccc1
inactive: Potency [1] | Potency [2] | Potency [3] | Potency [4] | outcome [5] | outcome [6] | outcome [7] | outcome [8] | outcome [9] | outcome [10] | outcome [11] | outcome [12] | outcome [13] | outcome [14] | outcome [15] | outcome [16] | Potency [17] | Potency [18]

CC(C)=CCC/C(C)=C/C#N
inactive: Potency [1] | Potency [2] | Potency [3] | Potency [4] | outcome [5] | outcome [6] | outcome [7] | outcome [8] | outcome [9] | outcome [10] | outcome [11] | outcome [13] | outcome [14] | outcome [15] | outcome [19] | outcome [16] | Potency [17] | Potency [18]

CCCCOCCOC(=O)CCCCCCCCC(=O)OCCOCCCC
inactive: Potency [1] | Potency [2] | Potency [3] | Potency [4] | outcome [5] | outcome [6] | outcome [7] | outcome [8] | outcome [9] | outcome [10] | outcome [11] | outcome [12] | outcome [13] | outcome [14] | outcome [15] | outcome [19] | outcome [16]

CCCn1cc[n+](C)c1C
inactive: Potency [1] | Potency [2] | Potency [3] | Potency [4] | outcome [5] | outcome [6] | outcome [7] | outcome [8] | outcome [9] | outcome [10] | outcome [11] | outcome [12] | outcome [13] | outcome [14] | outcome [15] | outcome [19] | outcome [16]

CN(C)CCCN(C)CCCN(C)C
inactive: Potency [1] | Potency [2] | Potency [3] | Potency [4] | outcome [5] | outcome [6] | outcome [7] | outcome [8] | outcome [9] | outcome [10] | outcome [11] | outcome [12] | outcome [13] | outcome [14] | outcome [15] | outcome [16] | Potency [17] | Potency [18]

O=C(c1ccccc1)C1(O)CCCCC1
inactive: Potency [1] | Potency [2] | Potency [3] | Potency [4] | outcome [5] | outcome [6] | outcome [7] | outcome [8] | outcome [9] | outcome [10] | outcome [11] | outcome [12] | outcome [13] | outcome [14] | outcome [15] | outcome [19] | outcome [16]

CC(=O)c1cnccn1
inactive: Potency [1] | Potency [2] | Potency [3] | Potency [4] | outcome [5] | outcome [6] | outcome [7] | outcome [8] | outcome [9] | outcome [10] | outcome [11] | outcome [12] | outcome [13] | outcome [14] | outcome [15] | outcome [16] | Potency [17] | Potency [18]

C[N+]1(CC2COC(c3ccccc3)(c3ccccc3)O2)CCCCC1 (configuration not stated)
inactive: Potency [1] | Potency [2] | Potency [3] | Potency [4] | outcome [5] | outcome [6] | outcome [7] | outcome [8] | outcome [9] | outcome [10] | outcome [11] | outcome [12] | outcome [13] | outcome [14] | outcome [15] | outcome [19] | outcome [16] | Potency [18]

CCCCN1C=CN(C)C1
inactive: Potency [1] | Potency [2] | Potency [3] | Potency [4] | outcome [5] | fluorescence, relative to Rose Bengal [6] -0.0028% [at 18.6 µM] | fluorescence, % of fluorescein control [7] -0.0563% [at 18.6 µM] | fluorescence, % of triamterene [8] 0.173% [at 18.6 µM] | fluorescence, % of fluorescent control [9] -0.0345% [at 18.6 µM] | fluorescence, % of fluorescein [10] -0.0653% [at 18.6 µM] | fluorescence, % of fluorescent control [11] -0.116% [at 18.6 µM] | activity change [12] 0.0078% [at 18.6 µM] | fluorescence, % of fluorescent control [13] 0.0298% [at 18.6 µM] | fluorescence, % of Rose Bengal [14] 0.057% [at 18.6 µM] | fluorescence, % of fluorescent control [15] -0.0433% [at 18.6 µM] | fluorescence, % of fluorescein control [19] -0.069% [at 18.6 µM] | fluorescence, % of fluorescent control [16] 0.0295% [at 18.6 µM] | Potency [17] | Potency [18]

OCCc1ccccn1
inactive: Potency [1] | Potency [2] | Potency [3] | Potency [4] | outcome [5] | outcome [6] | outcome [7] | outcome [8] | outcome [9] | outcome [10] | outcome [11] | outcome [13] | outcome [14] | outcome [15] | outcome [19] | outcome [16] | Potency [17] | Potency [18]

CC(=O)C1CCCCC1=O (configuration not stated)
inactive: Potency [1] | Potency [2] | Potency [3] | Potency [4] | outcome [5] | outcome [6] | outcome [7] | outcome [8] | outcome [9] | outcome [11] | outcome [12] | outcome [13] | outcome [14] | outcome [15] | outcome [19] | outcome [16] | Potency [17] | Potency [18]

CCCCCCCC1CCCC1=O (configuration not stated)
inactive: Potency [1] | Potency [2] | Potency [3] | Potency [4] | outcome [5] | outcome [6] | outcome [7] | outcome [8] | outcome [9] | outcome [10] | outcome [12] | outcome [13] | outcome [14] | outcome [15] | outcome [19] | outcome [16]

CCCCOCCOC(=O)COc1cc(Cl)c(Cl)cc1Cl
inactive: Potency [1] | Potency [2] | Potency [3] | Potency [4] | outcome [5] | outcome [6] | outcome [7] | outcome [8] | outcome [9] | outcome [10] | outcome [13] | outcome [14] | outcome [15] | outcome [19] | outcome [16] | Potency [17] | Potency [18]
